The record followed here is PubChem BioAssay (EPA / NIEHS).

Where “and” joins values, the source holds several entries; their conditions need not be identical. Equal values may be shown once. Inconclusive results are not listed. Some compounds were tested as several samples or in several runs, with calls that do not always agree. Calls of active or inactive are those of the source. How the source made its calls, unless noted: active means hit-call score of the fitted dose curve at least 0.9, where 1 is the maximum; inactive means score below 0.9.

Assay [1] can be described thus: ATG_PXRE_CIS: Attagene CIS-FACTORIAL HepG2 Assay for human Pregnane X Receptor Element (PXRE) (AID 2282957). The note with it: HepG2 Attagene CIS-FACTORIAL PXRE reporter, mRNA; actives raise or lower the signal. In outline: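 Endogenous transcription factor activity in HepG2 was gauged through induction of reporter mRNA driven by a cis-regulating promoter element, sampled 24 h post-treatment. Activity was fitted in both directions against DMSO negative control.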

Assay [2] can be described thus: ATG_PPRE_CIS: Attagene CIS-FACTORIAL HepG2 Assay for human Peroxisome Proliferator-activated Response Element (PPRE) (AID 2282958). The note with it: HepG2 PPRE cis-element reporter, Attagene transcription factor profiling; actives raise or lower the signal. The procedure, abridged:
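In this cell-based multiplex, a PPRE cis element drives a reporter sequence in transiently transfected HepG2 cells. Following 24 h treatment, labeled cDNA amplicons are sized and quantified by capillary electrophoresis, with DMSO defining baseline.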

Assay [3] in a line: ATG_RORE_CIS: Attagene CIS-FACTORIAL HepG2 Assay for human RAR-related Orphan Receptor Element (RORE) (AID 2282959). Conditions: HepG2 Attagene cis-factorial RORE reporter, mRNA; actives raise or lower the signal. In outline: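 Endogenous factor activity at a cis response element is read as reporter transcript levels in HepG2 cells, 24 h post-dose. Transcripts are quantified by RT-PCR with capillary electrophoresis, and data fitted in both directions against DMSO.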

A short description of assay [4]: ATG_Sox_CIS: Attagene CIS-FACTORIAL HepG2 Assay for human SRY-box transcription factor (SOX) (AID 2282960). The note with it: HepG2 Attagene cis-factorial SOX reporter, mRNA; actives raise or lower the signal. The procedure, abridged: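 Measures mRNA induction of a SOX1-associated reporter in HepG2 after 24 h dosing. Fluorescently labelled RT-PCR fragments are separated by capillary electrophoresis, and gain or loss relative to DMSO control is fitted.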

The target in assay [5] is Transcription factor Sp1 (Homo sapiens) (UniProt P08047). Put plainly: ATG_Sp1_CIS: Attagene CIS-FACTORIAL HepG2 Assay for human Specificity Protein 1 (Sp1) (AID 2282961). The note with it: HepG2 Sp1 cis-reporter transcription, actives raise or lower the signal. The procedure, abridged:
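Cells: HepG2, transiently transfected with cis-regulated multiplexed reporters. Exposure: 24 h. Detection: reporter transcripts amplified, fluorescently labeled, restriction-digested and sized by capillary electrophoresis. Analysis: bidirectional fit relative to DMSO.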

A short description of assay [6]: ATG_SREBP_CIS: Attagene CIS-FACTORIAL HepG2 Assay for human Sterol Regulatory Element Binding (SREBP) (AID 2282962). The note with it: HepG2 Attagene cis-factorial SREBP reporter, mRNA; actives raise or lower the signal. In outline:
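Endogenous SREBP activity read as cis-element-driven reporter transcript in transiently transfected HepG2, 24 h post-dosing; quantified via RT-PCR plus capillary electrophoresis of fluorescent fragments. Gain or loss of signal fitted relative to DMSO baseline.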

The target in assay [7] is Signal transducer and activator of transcription 3 (Homo sapiens) (UniProt P40763). Put plainly: ATG_STAT3_CIS: Attagene CIS-FACTORIAL HepG2 Assay for human Signal Transducer and Activator of Transcription 3 (STAT3) (AID 2282963). Conditions: HepG2, Attagene cis-factorial STAT3 reporter transcription; actives raise or lower the signal. The procedure, abridged: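 Fluorescence intensity of 6-FAM-labelled reporter fragments, separated by capillary electrophoresis after RT-PCR, gave the signal. Cells were HepG2 transfected with cis-element reporter units and treated 24 h; fitting was bidirectional relative to DMSO.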
Sequence of Signal transducer and activator of transcription 3 (Homo sapiens) (P40763 whole entry, looked up, the tested form may be a part): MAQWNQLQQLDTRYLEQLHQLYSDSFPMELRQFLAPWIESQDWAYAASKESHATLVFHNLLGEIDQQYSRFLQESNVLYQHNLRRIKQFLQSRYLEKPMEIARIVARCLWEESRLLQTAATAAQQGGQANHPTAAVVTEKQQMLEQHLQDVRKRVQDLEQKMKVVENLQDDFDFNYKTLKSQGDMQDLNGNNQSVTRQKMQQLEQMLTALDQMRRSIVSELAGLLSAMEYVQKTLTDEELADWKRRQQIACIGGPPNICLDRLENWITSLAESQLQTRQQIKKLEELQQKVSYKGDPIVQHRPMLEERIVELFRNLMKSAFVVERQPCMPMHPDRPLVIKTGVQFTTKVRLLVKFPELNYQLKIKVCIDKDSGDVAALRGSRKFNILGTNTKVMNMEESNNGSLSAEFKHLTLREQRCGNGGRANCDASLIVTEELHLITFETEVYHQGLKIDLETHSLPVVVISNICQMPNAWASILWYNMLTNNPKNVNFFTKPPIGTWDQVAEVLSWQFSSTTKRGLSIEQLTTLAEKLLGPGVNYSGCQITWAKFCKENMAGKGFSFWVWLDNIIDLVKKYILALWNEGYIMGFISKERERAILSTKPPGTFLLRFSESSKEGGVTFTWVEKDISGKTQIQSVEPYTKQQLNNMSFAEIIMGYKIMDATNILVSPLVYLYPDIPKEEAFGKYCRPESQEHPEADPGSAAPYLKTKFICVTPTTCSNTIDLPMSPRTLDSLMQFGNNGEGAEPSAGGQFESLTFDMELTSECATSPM

Assay [8] in a line: ATG_TA_CIS: Attagene CIS-FACTORIAL HepG2 Assay for human TA Basal Promoter (AID 2282964). Conditions: HepG2 Attagene CIS-factorial TA basal promoter reporter; actives raise or lower the signal. In outline:
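Transfected HepG2, 24 h compound exposure; RNA → RT-PCR → FAM primer extension → HpaI cut → CE fluorescence. Gain/loss-of-signal fitted against DMSO negative control. Background-control readout.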

A short description of assay [9]: ATG_TCF_b_cat_CIS: Attagene CIS-FACTORIAL HepG2 Assay for human T-Cell-Factor with beta-catenin (TCF/b-cat) (AID 2282965). The note with it: HepG2 TCF/beta-catenin cis-reporter transcription, actives raise or lower the signal. The procedure, abridged:
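HepG2, transient MRTU transfection, cis-element-driven reporters (endogenous TFs). 24 h compound exposure. Readout: reporter mRNA by RT-PCR + 6-FAM primer extension, HpaI digest, capillary electrophoresis. Gain/loss fit vs DMSO baseline.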

The nature of assay [10]: ATG_TAL_CIS: Attagene CIS-FACTORIAL HepG2 Assay for human TAL Basal Promoter (AID 2282966).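 Further: background control endpoint measuring basal TAL promoter reporter mRNA not a specific factor.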 Conditions: HepG2 Attagene cis-factorial TAL promoter reporter; actives raise or lower the signal. In outline:
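Endogenous transcription-factor activity is sensed in HepG2 cells through transfected cis-promoter reporter constructs. After 24 h dosing, reporter transcripts are quantified by RT-PCR and capillary electrophoresis. Gain or loss of signal is fitted relative to DMSO.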

Assay [11] in a line: ATG_TGFb_CIS: Attagene CIS-FACTORIAL HepG2 Assay for human Transforming Growth Factor (TGF) (AID 2282967). The note with it: HepG2 Attagene CIS TGFb reporter, mRNA transcription; actives raise or lower the signal. In outline:
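Readout: fluorescently labeled reporter cDNA fragments resolved by capillary electrophoresis after RT-PCR. Transfected HepG2 cells dosed for 24 h; endogenous TF activity at TGFB1-linked cis element; gain or loss fitted relative to DMSO.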

In assay [12] the target is Estrogen receptor (Homo sapiens) (UniProt P03372). Description: ATG_ERa_TRANS: Attagene TRANS-FACTORIAL HepG2 Assay for human Estrogen Receptor alpha (ERa) (AID 2282970; active means hit-call score of the fitted dose curve at least 0.9, where 1 is the maximum). The note with it: HepG2 Attagene TRANS ERa GAL4 reporter, mRNA. In outline: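 Transfected HepG2 cells carrying GAL4-UAS-driven reporter units were dosed for 24 hours. Total RNA was reverse-transcribed, reporter sequences PCR-amplified, FAM-labelled, HpaI-digested and resolved by capillary electrophoresis. Increases over DMSO control defined activity.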
Sequence of Estrogen receptor (Homo sapiens) (P03372 whole entry, looked up, the tested form may be a part): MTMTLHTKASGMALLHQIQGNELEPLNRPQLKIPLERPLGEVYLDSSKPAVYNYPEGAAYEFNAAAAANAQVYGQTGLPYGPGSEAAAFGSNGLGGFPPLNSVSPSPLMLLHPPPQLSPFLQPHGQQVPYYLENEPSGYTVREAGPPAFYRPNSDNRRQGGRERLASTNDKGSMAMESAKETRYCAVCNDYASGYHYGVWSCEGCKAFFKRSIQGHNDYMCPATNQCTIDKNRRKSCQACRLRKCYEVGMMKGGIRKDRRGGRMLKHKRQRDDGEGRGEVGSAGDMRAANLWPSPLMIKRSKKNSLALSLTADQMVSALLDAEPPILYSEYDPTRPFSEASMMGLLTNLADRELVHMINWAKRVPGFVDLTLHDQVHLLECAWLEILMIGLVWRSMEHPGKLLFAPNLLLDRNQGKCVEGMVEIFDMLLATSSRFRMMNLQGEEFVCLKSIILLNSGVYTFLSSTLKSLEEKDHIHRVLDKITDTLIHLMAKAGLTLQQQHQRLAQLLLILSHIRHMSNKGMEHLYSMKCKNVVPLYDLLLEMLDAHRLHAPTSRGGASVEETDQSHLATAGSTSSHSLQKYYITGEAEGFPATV

The target of assay [13] is Steroid hormone receptor ERR1 (Homo sapiens) (UniProt P11474). Description: ATG_ERRa_TRANS: Attagene TRANS-FACTORIAL HepG2 Assay for human Estrogen-Related Receptor alpha (ERRa) (AID 2282971; active means hit-call score of the fitted dose curve at least 0.9, where 1 is the maximum). The note with it: HepG2 Attagene TRANS reporter, ERRa transactivation. In outline:
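HepG2 cells were transiently transfected with multiple GAL4-UAS reporter units, then dosed with compound for 24 h. Total RNA was reverse-transcribed, reporter cDNA PCR-amplified and fluorescently labelled, and fragments resolved by capillary electrophoresis; induction was compared with DMSO.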

Assay [14] can be described thus: ATG_M_19_TRANS: Attagene TRANS-FACTORIAL HepG2 Assay for M19 Transcription Factor (Internal Marker) (AID 2282974; active means hit-call score of the fitted dose curve at least 0.9, where 1 is the maximum). Conditions: HepG2 Attagene TRANS-FACTORIAL M19 internal marker reporter. In outline: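 Reporter mRNA induction was measured in transfected HepG2 cells 24 h after dosing. Endpoint fitted upward relative to DMSO and serves as a background control within the multiplexed TRANS panel.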

A short description of assay [15]: ATG_GAL4_TRANS: Attagene TRANS-FACTORIAL HepG2 Assay for GAL4 (Internal Marker) (AID 2282976; active means hit-call score of the fitted dose curve at least 0.9, where 1 is the maximum). Conditions: HepG2 Attagene TRANS GAL4 internal marker reporter. The procedure, abridged:
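Fluorescence from capillary electrophoresis of labelled RT-PCR products quantifies reporter mRNA induction after 24 h dosing of HepG2 cells carrying transfected GAL4-UAS reporter transcription units. Vehicle DMSO serves as baseline.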

Assay [16] is described as follows: ATG_VDRE_CIS: Attagene CIS-FACTORIAL HepG2 Assay for human Vitamin D Receptor Element (VDRE) (AID 2282968). Conditions: HepG2 VDRE cis-reporter transcription, actives raise or lower the signal. The procedure, abridged:
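Compounds were applied for 24 h to HepG2 cells transfected with promoter-regulated reporter units. Total RNA was reverse-transcribed, and reporter amplicons were fluorescently labelled and sized by capillary electrophoresis.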

Assay [17] has as its target Nuclear receptor subfamily 1 group I member 3 (Homo sapiens) (UniProt Q14994). Description: ATG_CAR_TRANS: Attagene TRANS-FACTORIAL HepG2 Assay for human Constitutive Androstane Receptor (CAR) (AID 2282969; active means hit-call score of the fitted dose curve at least 0.9, where 1 is the maximum;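 further: activators raise reporter mRNA above DMSO so AC50 marks induction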). Conditions: HepG2 Attagene TRANS-FACTORIAL CAR reporter. In outline: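 Transiently transfected HepG2, multiplex TRANS reporters (CAR-Gal4 chimera driving GAL4-UAS reporter). 24 h dosing. Readout: reporter transcript by RT-PCR + capillary electrophoresis, fluorescence intensity; positive direction vs DMSO.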

Assay [18] addresses X-box-binding protein 1 (Homo sapiens) (UniProt P17861). Put plainly: ATG_Xbp1_CIS: Attagene CIS-FACTORIAL HepG2 Assay for human X-box Binding Protein 1 (XBP1) (AID 2282972). Conditions: HepG2 XBP1 cis-element reporter, Attagene multiplex; actives raise or lower the signal. In outline:
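Reporter transcripts were quantified by RT-PCR with fluorescent primer extension and capillary electrophoresis after 24 h chemical exposure. Cells: transiently transfected HepG2 carrying cis-regulated reporter constructs; data fitted bidirectionally relative to DMSO.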

Assay [19] concerns the target Androgen receptor (Homo sapiens) (UniProt P10275). Put plainly: ATG_AR_TRANS: Attagene TRANS-FACTORIAL HepG2 Assay for human Androgen Receptor (AR) (AID 2282973; active means hit-call score of the fitted dose curve at least 0.9, where 1 is the maximum). The note with it: HepG2 Attagene TRANS-FACTORIAL AR reporter transcription. The procedure, abridged: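 Transfected HepG2, 24 h treatment, chimeric NR-Gal4 driving GAL4-UAS reporters. mRNA induction by RT-PCR/capillary electrophoresis fluorescence; DMSO as negative control and baseline.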

Sequence of Nuclear receptor subfamily 1 group I member 3 (Homo sapiens) (Q14994 whole entry, looked up, the tested form may be a part): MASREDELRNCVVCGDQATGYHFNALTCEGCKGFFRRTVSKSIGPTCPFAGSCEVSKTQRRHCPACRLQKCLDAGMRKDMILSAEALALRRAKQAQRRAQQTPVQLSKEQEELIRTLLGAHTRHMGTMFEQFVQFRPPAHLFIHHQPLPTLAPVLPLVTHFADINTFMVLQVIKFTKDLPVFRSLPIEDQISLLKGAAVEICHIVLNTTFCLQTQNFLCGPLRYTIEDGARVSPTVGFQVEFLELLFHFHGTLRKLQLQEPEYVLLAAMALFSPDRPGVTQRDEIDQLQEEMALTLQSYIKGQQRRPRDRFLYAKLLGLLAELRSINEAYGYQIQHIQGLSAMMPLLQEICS
Sequence of Transcription factor Sp1 (Homo sapiens) (P08047 whole entry, looked up): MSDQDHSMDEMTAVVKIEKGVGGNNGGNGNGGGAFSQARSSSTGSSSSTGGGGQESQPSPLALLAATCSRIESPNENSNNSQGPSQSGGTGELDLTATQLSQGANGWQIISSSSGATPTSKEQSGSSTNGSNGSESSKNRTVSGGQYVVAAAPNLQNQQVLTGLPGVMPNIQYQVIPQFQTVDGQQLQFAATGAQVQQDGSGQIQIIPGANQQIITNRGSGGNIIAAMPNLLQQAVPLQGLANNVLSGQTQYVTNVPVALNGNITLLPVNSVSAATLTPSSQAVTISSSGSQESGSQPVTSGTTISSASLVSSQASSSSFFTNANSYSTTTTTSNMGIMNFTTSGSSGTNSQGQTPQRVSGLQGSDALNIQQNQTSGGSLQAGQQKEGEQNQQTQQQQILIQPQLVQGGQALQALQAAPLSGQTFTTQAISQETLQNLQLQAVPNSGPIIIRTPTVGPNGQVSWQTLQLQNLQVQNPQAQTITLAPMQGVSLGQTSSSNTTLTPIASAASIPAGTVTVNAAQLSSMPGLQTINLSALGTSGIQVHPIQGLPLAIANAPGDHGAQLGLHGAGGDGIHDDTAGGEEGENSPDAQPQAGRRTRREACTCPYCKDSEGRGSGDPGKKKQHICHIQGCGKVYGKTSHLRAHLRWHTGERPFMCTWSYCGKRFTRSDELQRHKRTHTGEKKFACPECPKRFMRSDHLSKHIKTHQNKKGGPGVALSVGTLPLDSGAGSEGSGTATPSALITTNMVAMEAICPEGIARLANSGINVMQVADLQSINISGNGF
Sequence of Androgen receptor (Homo sapiens) (P10275 whole entry, looked up, the tested form may be a part): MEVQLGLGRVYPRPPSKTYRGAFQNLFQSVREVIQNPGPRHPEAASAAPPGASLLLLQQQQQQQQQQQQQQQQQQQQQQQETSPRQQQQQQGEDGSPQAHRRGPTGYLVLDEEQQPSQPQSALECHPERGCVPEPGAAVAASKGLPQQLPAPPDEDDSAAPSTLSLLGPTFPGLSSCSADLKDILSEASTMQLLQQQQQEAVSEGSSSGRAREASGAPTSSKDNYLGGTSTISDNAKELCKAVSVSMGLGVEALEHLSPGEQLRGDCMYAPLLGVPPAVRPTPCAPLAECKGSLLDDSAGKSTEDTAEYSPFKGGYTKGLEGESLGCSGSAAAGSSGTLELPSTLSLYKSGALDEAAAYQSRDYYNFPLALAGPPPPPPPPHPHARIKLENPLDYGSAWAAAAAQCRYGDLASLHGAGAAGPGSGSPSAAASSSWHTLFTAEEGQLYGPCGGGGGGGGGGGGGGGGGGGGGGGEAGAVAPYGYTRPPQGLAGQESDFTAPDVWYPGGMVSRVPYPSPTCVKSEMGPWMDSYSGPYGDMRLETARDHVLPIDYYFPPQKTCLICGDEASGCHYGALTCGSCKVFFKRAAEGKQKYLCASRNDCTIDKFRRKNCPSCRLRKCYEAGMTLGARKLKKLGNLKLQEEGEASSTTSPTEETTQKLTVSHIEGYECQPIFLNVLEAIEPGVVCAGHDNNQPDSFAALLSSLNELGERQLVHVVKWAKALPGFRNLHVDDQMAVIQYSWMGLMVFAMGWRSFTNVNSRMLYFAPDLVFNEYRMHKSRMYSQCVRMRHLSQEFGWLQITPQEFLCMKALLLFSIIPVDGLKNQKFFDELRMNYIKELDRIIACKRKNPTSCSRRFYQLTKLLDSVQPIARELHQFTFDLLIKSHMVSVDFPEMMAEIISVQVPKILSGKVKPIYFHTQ
Sequence of X-box-binding protein 1 (Homo sapiens) (P17861 whole entry, looked up): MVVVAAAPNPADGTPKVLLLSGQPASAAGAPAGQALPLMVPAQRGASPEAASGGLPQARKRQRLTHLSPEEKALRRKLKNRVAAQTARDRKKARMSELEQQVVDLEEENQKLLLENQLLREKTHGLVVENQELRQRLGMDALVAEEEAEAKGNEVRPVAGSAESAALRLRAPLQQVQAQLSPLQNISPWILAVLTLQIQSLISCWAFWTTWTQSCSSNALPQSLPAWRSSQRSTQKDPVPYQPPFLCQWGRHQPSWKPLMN
Sequence of Steroid hormone receptor ERR1 (Homo sapiens) (P11474 whole entry, looked up, the tested form may be a part): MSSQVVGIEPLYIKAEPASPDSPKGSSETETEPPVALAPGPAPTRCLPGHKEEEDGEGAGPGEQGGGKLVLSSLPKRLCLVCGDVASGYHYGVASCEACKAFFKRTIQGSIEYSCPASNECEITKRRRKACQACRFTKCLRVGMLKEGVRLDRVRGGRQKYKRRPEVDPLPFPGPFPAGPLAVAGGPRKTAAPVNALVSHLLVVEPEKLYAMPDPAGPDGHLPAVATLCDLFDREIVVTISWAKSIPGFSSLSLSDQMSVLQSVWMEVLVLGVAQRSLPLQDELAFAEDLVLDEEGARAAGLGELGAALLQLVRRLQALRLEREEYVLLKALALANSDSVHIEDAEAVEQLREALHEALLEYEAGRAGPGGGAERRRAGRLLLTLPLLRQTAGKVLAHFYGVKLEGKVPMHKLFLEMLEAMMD

Turning to `Cc1ccc(O)c(C)c1`, the outcome in assay [1], in [2], in assay [3], in assay [4], in [5] and in assay [6] was inactive. In addition, the outcome in [7], in assay [8], in assay [10], in [11], in assay [12] and in [13] was inactive. Further, the outcome in [14] and in assay [15] was inactive. For the same molecule, in assay [9], the concentration at half-maximal activity (AC50) is 168 µM (active).

With `CC(C)(c1ccccc1)c1ccc(O)cc1`, the AC50 was 2.59 µM (active) [middle of 4 runs] in assay [1]; 22.6 µM (active) and 33.4 µM (active) in assay [2]; 48.9 µM (active) in assay [3]; 50.8 µM (active) in [4]; 51.9 µM (active) and 53.1 µM (active) in assay [5]; 55.9 µM (active) and 54.6 µM (active) in assay [7]. The AC50 is 54 µM (active) in [8]; 39.9 µM (active) and 54.5 µM (active) in assay [9]; 2.17 µM (active) and 21.3 µM (active) and 10.6 µM (active) in assay [16]; 277 nM (active) [middle of 4 runs] in assay [12]. The result in assay [2], in assay [3], in [4], in assay [5], in [6] and in assay [7] was inactive. For the same molecule, the molecule was classed as inactive in [8], in assay [9], in assay [10], in assay [11], in assay [16] and in assay [17]. The molecule was classed as inactive in [14] and in assay [15].

Regarding `CC1=C2C[C@H]3[C@@H](CC=C4C[C@@H](O)CC[C@@]43C)[C@@H]2CC[C@]12O[C@@H]1C[C@H](C)CN[C@H]1[C@H]2C`, the outcome in assay [1], in assay [2], in assay [4], in [6], in [7] and in [9] was inactive. Further, the result in [10], in assay [11], in [16], in assay [12] and in [15] was inactive. Further, the half-maximal activity concentration (AC50) is 12.9 µM (active) in assay [3], 12.8 µM (active) in assay [5] and 12.7 µM (active) in assay [8].

For the molecule `C=CC(N)=O`, the figures for the AC50 in [1] and in assay [16] were 34 µM (active) and 100 µM (active), respectively. For the same molecule, the call in [3], in assay [4], in [5], in assay [6], in [7] and in assay [8] was inactive. For the same molecule, the call in assay [9], in assay [10], in assay [11], in assay [13] and in [15] was inactive.

Consider `CC(C)C(=O)OCC(C)(C)C(OC(=O)C(C)C)C(C)C` (centres undefined), for which the AC50 in assay [1] was 26.7 µM (active); in [12], 52.8 µM (active). Besides, the molecule was called inactive in assay [2], in [3], in assay [4], in assay [5], in assay [6] and in assay [7]. In addition, the outcome in assay [8], in assay [9], in assay [10], in assay [11], in [16] and in assay [17] was inactive. Also, the molecule was called inactive in assay [18], in assay [14] and in [15].

Take `CCC(=O)O[C@H]1CC[C@H]2[C@@H]3CCC4=CC(=O)CC[C@]4(C)[C@H]3CC[C@]12C`: the AC50 in assay [1] is 26.7 µM (active) [middle of 4 runs]; in assay [3], 119 µM (active); in assay [4] it was 152 µM (active); in assay [5], 164 µM (active) and 181 µM (active); in [6], 137 µM (active) [middle of 4 runs]; in assay [8] it was 100 µM (active) and 129 µM (active). Further, the concentration at half-maximal activity (AC50) in assay [9] was 100 µM (active) and 92.5 µM (active); in [10], 156 µM (active); in [18], 141 µM (active) [middle of 4 runs]; in assay [19], 632 nM (active) [middle of 4 runs]. Moreover, the molecule was called inactive in assay [2], in assay [3], in [4], in assay [5], in assay [7] and in [8]. In addition, the call in assay [9], in [10], in assay [11], in assay [14] and in assay [15] was inactive.

By AC50 is commonly meant the concentration giving half of the maximal activity seen.
